Assay results: PubChem BioAssay (NCATS)
“And” between values parts separate entries of the source, which are not always exact repeats. Equal values may be shown once. Inconclusive results are not listed. Entries that show only a call come without a potency. The source holds several records for some structures; these can differ, active in one and inactive in another. The source made the active and inactive calls. Unless noted, the call rests on the fitted dose curve; in most records, active means well fitted curve in the direction sought with a large enough effect; inconclusive means small, poorly fitted or top-dose-only effect, or another doubt; inactive means no such curve, though single readings can be large; an effect the other way counts as inactive or inconclusive.

What was measured:
[1] = molecular target: Galactokinase (Homo sapiens) (UniProt P51570); test: qHTS Validation Assay for Inhibitors of Human Galactokinase (GALK) (AID 493189); conditions: purified human GALK enzyme activity, qHTS 7-point titration; series mostly up to 57.5 µM
Summary of the method: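 Compounds were pin-transferred into ATP buffer, then GALK-galactose mix was added (final 5 nM enzyme, 100 uM galactose, 35 uM ATP). After 1 h at room temperature, remaining ATP was measured luminescently.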

[2] = Validation screen for small molecules that induce DNA re-replication in SW480 colon adenocarcinoma cells (AID 504364); conditions: DNA re-replication phenotype (high-content imaging); series mostly up to 46.1 µM
Summary of the method: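 Image-based DNA content read-out: Hoechst stain 40 min, total nuclear fluorescence intensity (ex 405 nm, em 500-530 nm) after 48 h compound exposure of 250 SW480 cells/well at 37 C, 5% CO2, versus DMSO vehicle.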

[3] = molecular target: Peptidyl-prolyl cis-trans isomerase NIMA-interacting 1 (Homo sapiens) (UniProt Q13526); test: qHTS Validation Assay to Find Inhibitors of Pin1 (AID 504536; active means well fitted inhibition curve with a large enough effect in the polarisation, with a control signal flat, not every such curve was filed as active; the % refers to the polarisation); conditions: Pin1 fluorescence polarization peptide binding assay; series mostly up to 57.5 µM
Summary of the method: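 Fluorescence polarization competition: compounds (titration) displace HiFluor-488-labeled Pin1-1b peptide from Pin1 (0.3 uM final) in pH 7.5 HEPES buffer with DTT, 10 min at room temperature; %Activity normalized to no-enzyme wells, curves fitted.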

[4] = molecular target: Phosphoglycerate kinase, glycosomal (Trypanosoma brucei brucei) (UniProt P07378); test: qHTS Validation Assay to Find Inhibitors of Phosphoglycerate Kinase (AID 504547); conditions: enzymatic PGK inhibition, coupled luminescence read-out; series mostly up to 57.5 µM
Summary of the method: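 In TEA buffer (100mM, pH 7.6) containing 5mM MgCl2 and 0.01% Tween-20, the GAPDH-coupled PGK reaction proceeded for 60 minutes at room temperature before a single luminescence reading using Kinase-Glo Plus.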

[5] = molecular target: phosphoglycerate mutase (Leishmania major) (UniProt Q4Q090); test: qHTS Validation Assay to Find Inhibitors of Phosphoglycerate Mutase (AID 504548); conditions: biochemical enzyme activity; series mostly up to 57.5 µM
Summary of the method: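 Lm PGAM 1.25nM final; 100 mM TEA pH 7.6, 5 mM MgCl2, 0.01% Tween-20; 45 min RT; Kinase-GloPlus, 10 min; end-point luminescence. Enzyme-free wells as negative controls.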

[6] = molecular target: Ubiquitin carboxyl-terminal hydrolase 1 (Homo sapiens) (UniProt O94782); test: Inhibitors of USP1/UAF1: Pilot qHTS (AID 504865); conditions: purified USP1/UAF1, Ub-rhodamine cleavage fluorescence; series mostly up to 114 µM; further: nearly all actives have a fitted effect of over 35% in size; further: potency means the concentration at half of the fitted maximal effect
Summary of the method: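 Kinetic fluorescence assay: 1nM USP1/UAF1, 15 min compound preincubation, then 150nM Ub-Rho; 480/540 nm.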

[7] = qHTS for Inhibitors of ATXN expression: Validation of Cytotoxic Assay (AID 588349); conditions: cytotoxicity counter-screen for ATXN expression inhibitors, cell viability; series mostly up to 57.1 µM
Summary of the method: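 Cytotoxicity counter-screen: ATP-based luminescent viability (CellTiter Glo) after 72 hr exposure of HEK293 cells to a compound titration at 37 degrees C.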

[8] = qHTS for Inhibitors of ATXN expression: Validation (AID 588378); conditions: cell-based ATXN2 expression reporter assay, luminescence; series mostly up to 57.1 µM; further: nearly all actives have a fitted effect of over 75% in size
Summary of the method: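 Validation of ATXN2 expression inhibitors uses a cell-based luciferase fusion reporter in HEK293 cells, with 24 h compound exposure and paired viability (fluorescence) and reporter (luminescence) end-point reads.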

[9] = molecular target: Estrogen receptor (Homo sapiens) (UniProt P03372); test: qHTS assay for small molecule antagonists of estrogen receptor alpha signaling (AID 588513; active means well fitted curve in the direction sought with a large enough effect in the signal ratio, with a control signal flat, not every such curve was filed as active; the % refers to the signal ratio); conditions: ER-alpha-UAS-bla HEK293, beta-lactamase ratio, antagonist mode; series mostly up to 76.9 µM
Summary of the method: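 Cells were plated at 5000/well and incubated 4 h at 37 C. Compounds were added as 1:2 dilution series, duplicates. 17-beta-estradiol (0.5nM final) was added for 18 h before CCF4 detection.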

[10] = molecular target: DNA dC->dU-editing enzyme APOBEC-3G (Homo sapiens) (UniProt Q9HC16); test: qHTS for inhibitors of Vif-A3G interactions: Validation (AID 588379); conditions: Vif-A3G protein interaction assay; series mostly up to 46.1 µM
Summary of the method: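 Yellow fluorescence (Ex 488, Em 500-530) of Vif-coexpressing HeLa A3G-eYFP cells, scanned by Acumen cytometer, reports blocked A3G degradation. Cells plated at 700/well overnight at 37 deg C before compound addition, then a further overnight compound incubation at 37 deg C.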

Chain of Phosphoglycerate kinase, glycosomal (Trypanosoma brucei brucei) (P07378 whole entry, looked up): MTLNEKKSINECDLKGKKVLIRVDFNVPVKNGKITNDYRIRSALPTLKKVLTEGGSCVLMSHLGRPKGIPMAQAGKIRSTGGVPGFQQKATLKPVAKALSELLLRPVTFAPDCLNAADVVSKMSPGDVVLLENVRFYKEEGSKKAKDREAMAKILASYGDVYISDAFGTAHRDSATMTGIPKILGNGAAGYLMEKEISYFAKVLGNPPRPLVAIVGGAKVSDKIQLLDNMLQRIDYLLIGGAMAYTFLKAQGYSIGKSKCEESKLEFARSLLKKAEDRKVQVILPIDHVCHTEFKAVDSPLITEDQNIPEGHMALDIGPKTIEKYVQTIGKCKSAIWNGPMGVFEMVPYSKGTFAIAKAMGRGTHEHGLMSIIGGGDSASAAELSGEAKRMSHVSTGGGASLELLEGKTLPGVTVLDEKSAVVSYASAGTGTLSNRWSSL
Chain of phosphoglycerate mutase (Leishmania major) (Q4Q090 1-553): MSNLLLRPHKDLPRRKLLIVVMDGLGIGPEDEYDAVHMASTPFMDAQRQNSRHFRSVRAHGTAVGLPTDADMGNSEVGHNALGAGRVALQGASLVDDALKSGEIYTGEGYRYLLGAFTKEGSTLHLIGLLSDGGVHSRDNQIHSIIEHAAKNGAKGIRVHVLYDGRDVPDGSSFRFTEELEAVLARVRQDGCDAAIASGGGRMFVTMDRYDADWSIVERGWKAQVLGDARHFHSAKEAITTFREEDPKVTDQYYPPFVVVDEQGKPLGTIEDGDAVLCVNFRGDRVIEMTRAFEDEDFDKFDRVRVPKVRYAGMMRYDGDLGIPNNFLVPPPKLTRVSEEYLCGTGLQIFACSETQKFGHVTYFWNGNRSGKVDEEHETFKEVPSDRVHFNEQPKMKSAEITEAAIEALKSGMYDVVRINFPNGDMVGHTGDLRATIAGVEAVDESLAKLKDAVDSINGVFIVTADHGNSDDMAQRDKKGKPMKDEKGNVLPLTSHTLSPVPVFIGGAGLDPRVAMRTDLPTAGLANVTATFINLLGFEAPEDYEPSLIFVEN
Chain of Peptidyl-prolyl cis-trans isomerase NIMA-interacting 1 (Homo sapiens) (Q13526 whole entry, looked up): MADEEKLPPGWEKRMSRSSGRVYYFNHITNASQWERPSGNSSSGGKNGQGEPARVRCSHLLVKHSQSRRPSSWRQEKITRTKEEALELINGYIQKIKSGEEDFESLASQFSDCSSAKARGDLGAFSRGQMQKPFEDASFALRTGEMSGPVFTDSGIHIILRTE
Chain of Galactokinase (Homo sapiens) (P51570 whole entry, looked up): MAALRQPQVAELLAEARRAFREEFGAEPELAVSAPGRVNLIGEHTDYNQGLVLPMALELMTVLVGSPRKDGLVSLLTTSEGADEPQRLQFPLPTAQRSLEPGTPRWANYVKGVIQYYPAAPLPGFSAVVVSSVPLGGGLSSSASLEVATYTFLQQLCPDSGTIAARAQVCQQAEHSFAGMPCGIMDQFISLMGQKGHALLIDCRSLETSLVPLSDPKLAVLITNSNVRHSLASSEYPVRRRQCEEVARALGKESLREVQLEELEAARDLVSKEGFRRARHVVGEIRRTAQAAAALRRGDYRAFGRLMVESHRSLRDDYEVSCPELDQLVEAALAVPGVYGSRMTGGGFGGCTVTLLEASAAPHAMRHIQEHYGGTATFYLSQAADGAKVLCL
Chain of Ubiquitin carboxyl-terminal hydrolase 1 (Homo sapiens) (O94782 whole entry, looked up): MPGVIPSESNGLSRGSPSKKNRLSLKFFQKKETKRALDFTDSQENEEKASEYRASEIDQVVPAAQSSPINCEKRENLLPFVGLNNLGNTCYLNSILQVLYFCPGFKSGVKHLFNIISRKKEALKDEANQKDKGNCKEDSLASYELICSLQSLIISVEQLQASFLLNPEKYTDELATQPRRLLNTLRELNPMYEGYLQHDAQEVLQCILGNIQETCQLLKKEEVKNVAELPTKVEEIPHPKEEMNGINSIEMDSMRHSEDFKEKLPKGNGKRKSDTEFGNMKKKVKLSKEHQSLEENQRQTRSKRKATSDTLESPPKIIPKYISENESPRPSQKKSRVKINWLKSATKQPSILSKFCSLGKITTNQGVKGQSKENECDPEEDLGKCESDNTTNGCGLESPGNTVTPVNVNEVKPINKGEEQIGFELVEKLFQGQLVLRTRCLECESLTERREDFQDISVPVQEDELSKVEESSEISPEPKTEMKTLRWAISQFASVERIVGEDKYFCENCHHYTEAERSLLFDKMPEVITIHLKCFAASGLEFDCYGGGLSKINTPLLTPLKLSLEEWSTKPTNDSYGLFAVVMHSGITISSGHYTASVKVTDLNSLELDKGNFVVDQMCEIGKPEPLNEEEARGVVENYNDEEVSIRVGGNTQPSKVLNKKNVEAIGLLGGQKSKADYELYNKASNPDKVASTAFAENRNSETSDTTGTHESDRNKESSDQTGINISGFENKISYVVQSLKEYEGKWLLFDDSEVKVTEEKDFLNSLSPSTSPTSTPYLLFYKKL
Chain of Estrogen receptor (Homo sapiens) (P03372 whole entry, looked up): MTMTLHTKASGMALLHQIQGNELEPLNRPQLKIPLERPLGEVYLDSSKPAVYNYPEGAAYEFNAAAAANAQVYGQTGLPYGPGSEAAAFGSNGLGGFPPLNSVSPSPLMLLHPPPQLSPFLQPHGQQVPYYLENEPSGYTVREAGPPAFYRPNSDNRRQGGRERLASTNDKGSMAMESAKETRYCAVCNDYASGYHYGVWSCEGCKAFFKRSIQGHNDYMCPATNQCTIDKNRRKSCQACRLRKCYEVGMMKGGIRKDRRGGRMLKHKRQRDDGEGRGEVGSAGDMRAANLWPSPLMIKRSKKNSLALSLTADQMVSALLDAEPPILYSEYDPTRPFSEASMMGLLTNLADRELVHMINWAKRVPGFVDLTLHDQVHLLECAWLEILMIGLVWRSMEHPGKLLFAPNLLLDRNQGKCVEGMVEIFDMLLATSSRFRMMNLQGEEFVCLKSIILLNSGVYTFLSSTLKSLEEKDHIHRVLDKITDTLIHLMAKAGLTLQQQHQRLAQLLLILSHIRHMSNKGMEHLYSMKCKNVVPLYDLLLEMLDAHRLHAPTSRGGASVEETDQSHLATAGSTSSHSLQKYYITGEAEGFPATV
Chain of DNA dC->dU-editing enzyme APOBEC-3G (Homo sapiens) (Q9HC16 whole entry, looked up): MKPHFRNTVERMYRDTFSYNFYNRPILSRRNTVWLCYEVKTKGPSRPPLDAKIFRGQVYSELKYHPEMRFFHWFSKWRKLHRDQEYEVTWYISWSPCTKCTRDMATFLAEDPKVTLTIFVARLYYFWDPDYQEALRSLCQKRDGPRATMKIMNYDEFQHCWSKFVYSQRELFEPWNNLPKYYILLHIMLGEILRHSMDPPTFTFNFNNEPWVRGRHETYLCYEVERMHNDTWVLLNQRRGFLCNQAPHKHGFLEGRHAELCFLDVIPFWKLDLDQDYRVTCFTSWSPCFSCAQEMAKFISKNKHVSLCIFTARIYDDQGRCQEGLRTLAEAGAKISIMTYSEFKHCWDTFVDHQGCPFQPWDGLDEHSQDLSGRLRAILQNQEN

With CC(=O)OCC(=O)[C@@]1(O)CC[C@H]2[C@@H]3CCC4=CC(=O)CC[C@]4(C)[C@H]3C(=O)C[C@@]21C the outcome [1] was “inactive”, the outcome [2] was “inactive” and the outcome [3] was “inactive”. The outcome [4] was “inactive”, the outcome [5] was “inactive” and the Potency [6] was “inactive”. For the same molecule, the Potency [7] was “inactive” and the Potency [8] was “inactive”.

For CCN(CC)CCOC(=O)C1(C2CCCCC2)CCCCC1, the outcome [1] was “inactive”, the outcome [2] was “inactive” and the outcome [3] was “inactive”. The outcome [4] was “inactive”, the outcome [5] was “inactive” and the Potency [6] was “inactive”.

In the case of O=S(=O)(O)c1cc(I)c(O)c2ncccc12, the Potency [6] is reported as “inactive”.

With CC(=O)c1ccc2c(c1)N(CCCN(C)C)c1ccccc1S2 the Potency [6] was “inactive”.

In the case of CC(=O)Nc1ccc(/C=N/NC(N)=S)cc1, the Potency [6] is reported as “inactive”.

With CC(C)(C)[C@]1(O)CCN2C[C@H]3c4ccccc4CCc4cccc(c43)[C@@H]2C1 the outcome [3] was “inactive”, the outcome [4] was “inactive” and the outcome [5] was “inactive”. For the same molecule, the Potency [6] was “inactive”, the Potency [7] was “inactive” and the Potency [8] was “inactive”.

With CCN(CC)CCCC(C)Nc1c2ccc(Cl)cc2nc2ccc(OC)cc12 (centres undefined) the outcome [1] was “inactive”, the outcome [2] was “inactive” and the outcome [4] was “inactive”. For the same molecule, the Potency [6] was 56.2 µM (active) and 79.4 µM (active).

In the case of NC(=O)c1ncn([C@@H]2O[C@H](CO)[C@@H](O)[C@H]2O)n1, the outcome [2] is reported as “inactive”, the outcome [3] is reported as “inactive” and the Potency [6] is reported as “inactive”. The Potency [7] was “inactive”.

With COCCOC(=O)C1=C(C)NC(C)=C(C(=O)OC/C=C/c2ccccc2)C1c1cccc([N+](=O)[O-])c1 (centres undefined) the outcome [3] was “inactive”, the outcome [4] was “inactive” and the outcome [5] was “inactive”.

For CC(=O)Oc1ccc(C2(c3ccc(OC(C)=O)cc3)C(=O)Nc3ccccc32)cc1, the Potency [6] was “inactive”.

With CCCCOc1cc(C(=O)OCCN(CC)CC)ccc1N the Potency [6] was “inactive”.

With Cc1ncc(COP(=O)(O)O)c(C=O)c1O the Potency [6] was “inactive”.

In the case of O=c1[nH]c(=O)c2[nH]c(=O)[nH]c2[nH]1, the Potency [6] is reported as “inactive”.

In the case of C[C@]12C[C@H](O)[C@H]3[C@@H](CCC4=CC(=O)CC[C@@]43C)[C@@H]1CC[C@@H]2C(=O)CO, the outcome [3] is reported as “inactive”, the outcome [4] is reported as “inactive” and the outcome [5] is reported as “inactive”. The Potency [6] was “inactive”, the Potency [7] was “inactive” and the Potency [8] was “inactive”. The outcome [9] was “inactive”.

For CCN(CC)C(C)CN1c2ccccc2Sc2ccccc21 (centres undefined), the outcome [3] was “inactive”, the outcome [4] was “inactive” and the outcome [5] was “inactive”. For the same molecule, the Potency [6] was 44.7 µM (active) and inactive and the Potency [7] was “inactive”.

With NCC(=O)CCC(=O)O the Potency [6] was “inactive”.

For O=C(O)c1ccccc1-c1ccc(C(F)(F)F)cc1, the Potency [6] was “inactive”.

For CCN(CC)CCNC(C(=O)OCCC(C)C)c1ccccc1 (centres undefined), the Potency [6] was “inactive”.

With O=C(O)[C@@H]1CSCN1 the Potency [6] was “inactive”.

For Cc1c(O)cccc1C(=O)N[C@@H](CSc1ccccc1)[C@H](O)CN1C[C@H]2CCCC[C@H]2C[C@H]1C(=O)NC(C)(C)C, the Potency [6] was “inactive”.

For OCCN1CCN(CCCN2c3ccccc3Sc3ccc(Cl)cc32)CC1, the outcome [1] was “inactive”, the outcome [3] was “inactive” and the outcome [4] was “inactive”. The outcome [5] was “inactive” and the Potency [6] was “inactive”.

In the case of CN(C)CCCN1c2ccccc2CCc2ccccc21, the outcome [4] is reported as “inactive” and the outcome [5] is reported as “inactive”.

In the case of C[C@H]1O[C@@H](n2cc(F)c(=O)[nH]c2=O)[C@H](O)[C@@H]1O, the outcome [1] is reported as “inactive”, the outcome [2] is reported as “inactive” and the Potency [6] is reported as “inactive”.

In the case of CC[C@H]1CN2CCc3cc(OC)c(OC)cc3[C@@H]2C[C@@H]1C[C@H]1NCCc2cc(OC)c(OC)cc21, the outcome [1] is reported as “inactive”, the outcome [3] is reported as “inactive” and the outcome [4] is reported as “inactive”. For the same molecule, the outcome [5] was “inactive”.

For Nc1ncnc2c1ncn2[C@@H]1O[C@H](CO)[C@@H](O)[C@H]1O, the outcome [3] was “inactive”, the outcome [4] was “inactive” and the outcome [5] was “inactive”. The Potency [6] was “inactive”, the Potency [7] was “inactive” and the Potency [8] was “inactive”. The outcome [10] was “inactive”.

For Cn1cc[nH]c1=S, the Potency [6] was “inactive”.

With CN(C)CCCN1c2ccccc2Sc2ccc(Cl)cc21 the outcome [1] was “inactive”, the outcome [3] was “inactive” and the outcome [4] was “inactive”. For the same molecule, the outcome [5] was “inactive” and the Potency [6] was “inactive”.

In the case of CN1CCC[C@@H]1Cc1c[nH]c2ccc(CCS(=O)(=O)c3ccccc3)cc12, the Potency [6] is reported as “inactive”.

With O=C1NC(=O)[C@@]2(CCOc3ccc(F)cc32)N1 the Potency [6] was “inactive”.

In the case of Cn1c(=O)c2c(ncn2CC2OCCO2)n(C)c1=O, the Potency [6] is reported as “inactive”.

In the case of Oc1cn2c(n1)Nc1ccc(Cl)c(Cl)c1C2, the Potency [6] is reported as “inactive”.

With CC(C)(C(=O)O)c1ccc(C(O)CCCN2CCC(C(O)(c3ccccc3)c3ccccc3)CC2)cc1 (centres undefined) the outcome [2] was “inactive”, the outcome [3] was “inactive” and the outcome [4] was “inactive”. The outcome [5] was “inactive”, the Potency [7] was “inactive” and the Potency [8] was “inactive”.

With CC(C)(C)NCC(O)COc1ccc(NC(=O)NC2CCCCC2)cc1 (centres undefined) the Potency [6] was “inactive”.

With O=S(=O)(O)NC1CCCCC1 the Potency [6] was “inactive”.

In the case of Cc1cc(CC(=O)O)n(C)c1C(=O)c1ccc(Cl)cc1, the Potency [6] is reported as “inactive”.

With CCCCN1CCCC[C@H]1C(=O)Nc1c(C)cccc1C the Potency [6] was “inactive”.

In the case of Cc1cccc(C)c1NC(=O)CN(CC(=O)O)CC(=O)O, the Potency [6] is reported as “inactive”.

With NC(=O)NNc1ccccc1 the Potency [6] was “inactive”.

With C[C@H](N)[C@H](O)c1cccc(O)c1 the Potency [6] was “inactive”.
